Assay results reported in PubChem BioAssay AID1508622 (National Center for Advancing Translational Sciences (NCATS), 2021).
Values without a mark were called inactive. Activity calls are given as the source filed them. Calls follow the shape of the dose curve; as a rule, active = well fitted activation curve with a large enough effect; inconclusive = small, poorly fitted or top-dose-only effect; inactive = no such curve, though single readings can be large or run the other way.

experiment: Confirmatory qHTS for Identification of Small Molecule Activators of Huntingtin-Antisense Promoter Activity; settings: HEK293 HTT-AS promoter firefly luciferase reporter, 24 h; series mostly up to 57.5 µM; activity change, positive = activation: at the top concentration
How it was run: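 Plated reporter HEK293 cells (24 h) received library compounds at up to 57.5 uM final or 50 uM PTC124, incubated 24 h at 37C; firefly luciferase luminescence was then recorded with Dual-Glo reagent.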
Potency is read from the fitted curve at half-maximal effect.

| SMILES | activity change, positive = activation | Potency |
| --- | --- | --- |
| CC(C)C(=O)N1c2ncnn2C2(CCCCC2)[C@@H]2CCCC[C@@H]21 | -18.3% | – |
| Cn1cnc(S(=O)(=O)N2CCC(C(=O)Nc3ccc(OC(F)(F)F)cc3)CC2)c1 | -95% | – |
| O=C(Nc1ccc(OC(F)(F)F)cc1)C(NS(=O)(=O)c1cccc2nsnc12)c1ccccc1 (centres undefined) | -22.1% | – |
| CCOc1ccc(CCNC(=O)C(CC(C)C)N2Cc3ccccc3C2=O)cc1OCC (centres undefined) | -50.7% | – |
| Cc1ccc(Cl)cc1N(C)C(=O)C1CCCN(c2ncnc3onc(-c4ccc(F)cc4)c23)C1 (centres undefined) | -42.5% | – |
| COc1cc2nc(N3CCCN(C)CC3)nc(NC3CCN(Cc4ccccc4)CC3)c2cc1OC | -53.4% | – |
| Cc1ccc(Cl)cc1-n1ncc2c(Nc3cccc(C)c3C)ncnc21 | -20.5% | – |
| COc1cc(CN2CCc3nc(N4CCN(c5ccccc5F)CC4)ncc3C2)ccc1OC(C)C | -71.5% | – |
| Cc1nc2nncn2c(NCc2ccc(Cl)cc2)c1C | -93.3% | – |
| Cc1cccc(-c2nc(SCC(=O)Nc3ccc4c(c3)OCO4)c(-c3ccccc3)[nH]2)c1 | -19.4% | – |
| COc1ccc(-n2ccnc2SCC(=O)Nc2cccc(OC)c2)cc1 | -49% | – |
| COc1ccc(C)cc1NC(=O)Cn1c(=O)cc(C)c2c(C)nn(C)c21 | -94.4% | – |
| CC(=O)N1CCCc2cc(S(=O)(=O)N3CCCC(C(=O)N4CCN(c5ccccc5)CC4)C3)ccc21 (centres undefined) | -51.9% | – |
| COc1ccc(-c2nnc(C3CCN(C(=O)c4ccccc4F)CC3)o2)cc1 | 11.7% | – |
| CC1=C(C(=O)OC2CCCC2)C(c2ccccc2Cl)CC(=O)N1 (centres undefined) | -43.8% | – |
| N#Cc1nc(-c2ccc(COc3ccc(Cl)cc3)o2)oc1N1CCC(C(N)=O)CC1 | -42.8% | – |
| CCN(CC)S(=O)(=O)c1ccc(NC(=O)CCc2c(C)nc3cc(-c4ccc(Cl)cc4)nn3c2C)cc1 | -85.7% | – |
| Cn1cnc(=N)c2[nH]cnc21 | 2.01% | – |
| CSc1ccc(CCNC(=O)c2ccc(CS(=O)(=O)c3ccc(Br)cc3)o2)cc1 | -30.2% | – |
| Cc1ccc(C)c(NC(=O)Cn2c(-c3nonc3N)nc3ccccc32)c1 | -5.46% | – |

| SMILES | activity change, positive = activation | Potency |
| --- | --- | --- |
| CC(=O)N1CCCc2cc(S(=O)(=O)N(C)CC(=O)Nc3ccc(F)cc3Cl)ccc21 | -30.4% | – |
| Cc1oc(-c2ccc(Cl)cc2)nc1CN1CCCC(C(=O)NCCc2ccccc2)C1 (centres undefined) | -92% | – |
| COc1cccc(C2=CC(c3cc(Br)ccc3F)n3nnnc3N2)c1 (centres undefined) | -35.3% | – |
| COc1ccccc1N1CCN(C(CNC(=O)C(=O)NCCc2ccccc2)c2cccnc2)CC1 (centres undefined) | -46.1% | – |
| CCc1ccc(NC(=O)c2ccc(F)c(S(=O)(=O)N(C)C3CCCCC3)c2)cc1 | -93.9% | – |
| CN(C)c1ccc(C(=C2C=CC(=[N+](C)C)C=C2)c2ccc(N(C)C)cc2)cc1 | -95.6% | – |
| Cc1ccccc1Nc1c(-c2cccnc2)nc2cccc(C)n12 | -54.6% | – |
| CCc1ccc(NC(=O)C2CCCN(S(=O)(=O)c3ccc(F)cc3)C2)cc1 (centres undefined) | -27.7% | – |
| CCC(=O)C1=C(c2cccc([N+](=O)[O-])c2)N(C(=O)CC)n2c(nnc2C2CCCCC2)S1 | -47.3% | – |
| CCCCOc1ccc(C(=O)Nc2ccc3c(c2)CCCN3S(=O)(=O)c2ccc(C)cc2)cc1 | -62.3% | – |
| Cc1ccc(NC(=O)c2c(Nc3ccccc3C)sc(C(=O)c3ccccc3)c2N)cc1 | -20.9% | – |
| COC(=O)[C@]12CCC(C)(C)C[C@@H]1[C@@H]1C(=O)C=C3[C@@]4(C)C=C(C#N)C(=O)C(C)(C)[C@@H]4CC[C@@]3(C)[C@]1(C)CC2 | -17% | – |
| COc1ccccc1N1CCN(C(=O)C2CCCN(S(=O)(=O)c3ccc4c(c3)CCCN4C(C)=O)C2)CC1 (centres undefined) | -55.3% | – |
| CN(C)S(=O)(=O)c1ccc(C(=O)NCCSc2c(-c3ccc(Cl)cc3)[nH]c3ccccc23)cc1 | -31.7% | – |
| CCCOc1ccccc1C(=O)N1CCC(c2nc3ccccc3s2)CC1 | -60.7% | – |
| CCOc1ccc(CCNC(=O)c2sc3ncccc3c2-n2c(C)ccc2C)cc1 | -65.6% | – |
| Cc1ccc(-c2onc(C)c2C)cc1S(=O)(=O)N1CCC(C)CC1 | -92.6% | – |
| O=C(C=Cc1ccc(CN(CCO)CCc2c[nH]c3ccccc23)cc1)NO | – | 2.13 µM (active) |
| O=S(=O)(Nc1ccc(F)c(C(F)(F)F)c1)c1ccc(N2CCCCS2(=O)=O)cc1 | -93.8% | – |
